Each structure is given as a SMILES string.

Test [1] deals with T1, Inhibitor of nuclear factor kappa-B kinase subunit epsilon (Homo sapiens) (UniProt Q14164).
T1 sequence (whole entry): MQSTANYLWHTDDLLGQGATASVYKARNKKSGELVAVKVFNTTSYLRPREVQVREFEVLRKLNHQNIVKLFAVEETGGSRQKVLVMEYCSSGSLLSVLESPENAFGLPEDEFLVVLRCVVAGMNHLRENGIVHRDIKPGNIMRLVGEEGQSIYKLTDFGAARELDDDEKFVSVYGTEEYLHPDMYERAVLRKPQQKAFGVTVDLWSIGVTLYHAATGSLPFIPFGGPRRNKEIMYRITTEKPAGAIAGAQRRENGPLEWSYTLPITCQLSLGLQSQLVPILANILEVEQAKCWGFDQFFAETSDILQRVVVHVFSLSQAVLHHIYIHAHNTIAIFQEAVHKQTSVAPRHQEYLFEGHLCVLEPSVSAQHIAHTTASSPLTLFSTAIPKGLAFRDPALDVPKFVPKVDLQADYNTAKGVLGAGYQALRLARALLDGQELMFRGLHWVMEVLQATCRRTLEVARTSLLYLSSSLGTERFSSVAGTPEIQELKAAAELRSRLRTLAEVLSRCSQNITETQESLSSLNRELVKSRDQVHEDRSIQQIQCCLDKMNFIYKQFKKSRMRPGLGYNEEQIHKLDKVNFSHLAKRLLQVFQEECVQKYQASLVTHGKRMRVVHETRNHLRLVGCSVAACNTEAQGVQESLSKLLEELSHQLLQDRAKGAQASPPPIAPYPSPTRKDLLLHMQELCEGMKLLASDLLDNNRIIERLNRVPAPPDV
Particulars: at 1 µM.

The target in test [2] is T2, Serine/threonine-protein kinase Nek1 (Homo sapiens) (UniProt Q96PY6).
T2 sequence (whole entry): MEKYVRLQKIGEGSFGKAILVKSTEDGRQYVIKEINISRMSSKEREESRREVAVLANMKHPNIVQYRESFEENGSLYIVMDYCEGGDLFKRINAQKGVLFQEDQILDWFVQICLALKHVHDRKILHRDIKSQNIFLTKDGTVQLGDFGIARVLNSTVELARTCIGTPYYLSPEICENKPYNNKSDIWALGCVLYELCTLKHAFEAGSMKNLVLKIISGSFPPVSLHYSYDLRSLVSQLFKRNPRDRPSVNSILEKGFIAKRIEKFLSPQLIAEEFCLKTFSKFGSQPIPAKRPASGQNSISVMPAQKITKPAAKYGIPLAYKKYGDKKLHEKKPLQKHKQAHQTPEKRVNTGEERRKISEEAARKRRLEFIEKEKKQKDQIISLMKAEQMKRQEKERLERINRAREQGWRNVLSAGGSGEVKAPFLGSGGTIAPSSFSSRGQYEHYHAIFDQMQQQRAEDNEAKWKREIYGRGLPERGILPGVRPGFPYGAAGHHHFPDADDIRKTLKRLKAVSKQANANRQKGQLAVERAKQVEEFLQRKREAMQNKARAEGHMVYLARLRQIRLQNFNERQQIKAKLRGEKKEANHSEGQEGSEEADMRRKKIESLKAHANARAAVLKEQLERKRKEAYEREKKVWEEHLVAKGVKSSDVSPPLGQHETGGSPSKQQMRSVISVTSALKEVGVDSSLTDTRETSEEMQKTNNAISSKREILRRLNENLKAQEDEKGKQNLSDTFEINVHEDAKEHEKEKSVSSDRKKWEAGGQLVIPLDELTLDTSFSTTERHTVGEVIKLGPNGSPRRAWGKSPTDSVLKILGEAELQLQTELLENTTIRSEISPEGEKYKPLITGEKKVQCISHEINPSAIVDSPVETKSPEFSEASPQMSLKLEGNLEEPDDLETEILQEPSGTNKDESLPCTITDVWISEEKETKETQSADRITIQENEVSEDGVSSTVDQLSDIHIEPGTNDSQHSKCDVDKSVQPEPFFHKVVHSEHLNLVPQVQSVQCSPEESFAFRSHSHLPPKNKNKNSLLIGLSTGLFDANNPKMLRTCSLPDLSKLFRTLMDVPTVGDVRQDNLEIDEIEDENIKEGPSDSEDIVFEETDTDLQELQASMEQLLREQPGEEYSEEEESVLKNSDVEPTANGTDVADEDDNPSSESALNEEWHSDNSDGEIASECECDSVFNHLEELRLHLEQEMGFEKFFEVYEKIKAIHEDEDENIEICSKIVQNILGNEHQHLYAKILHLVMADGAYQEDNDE
Particulars: at 0.1 µM.

Test [3] concerns the target T2, Serine/threonine-protein kinase Nek1 (Homo sapiens). Particulars: at 1 µM.
The target in test [4] is T3, Serine/threonine-protein kinase Nek2 (Homo sapiens) (UniProt P51955).
T3 sequence (whole entry): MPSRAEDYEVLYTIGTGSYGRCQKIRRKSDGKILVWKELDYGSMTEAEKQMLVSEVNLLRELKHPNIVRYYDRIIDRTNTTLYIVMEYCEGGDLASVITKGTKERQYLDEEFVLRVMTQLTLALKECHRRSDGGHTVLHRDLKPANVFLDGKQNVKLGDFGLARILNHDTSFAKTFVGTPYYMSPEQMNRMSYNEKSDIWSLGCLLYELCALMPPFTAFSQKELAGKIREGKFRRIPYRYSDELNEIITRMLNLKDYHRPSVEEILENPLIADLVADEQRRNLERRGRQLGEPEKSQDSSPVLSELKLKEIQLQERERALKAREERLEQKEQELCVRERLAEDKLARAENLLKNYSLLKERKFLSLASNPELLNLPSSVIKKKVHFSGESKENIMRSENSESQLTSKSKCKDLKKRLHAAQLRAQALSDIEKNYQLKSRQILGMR
As to conditions: at 0.1 µM.

The target in test [5] is T3, Serine/threonine-protein kinase Nek2 (Homo sapiens). As to conditions: at 1 µM.
In test [6] the target is Serine/threonine-protein kinase Nek6 (Homo sapiens) (UniProt Q9HC98). As to conditions: at 0.1 µM.
Test [7] shares this target. As to conditions: at 1 µM.
The target of test [8] is Serine/threonine-protein kinase Nek7 (Homo sapiens) (UniProt Q8TDX7). As to conditions: at 0.1 µM.
Test [9] has the same target. Particulars: at 1 µM.
In test [10] the target is T4, Serine/threonine-protein kinase Nek9 (Homo sapiens) (UniProt Q8TD19).
T4 sequence (whole entry): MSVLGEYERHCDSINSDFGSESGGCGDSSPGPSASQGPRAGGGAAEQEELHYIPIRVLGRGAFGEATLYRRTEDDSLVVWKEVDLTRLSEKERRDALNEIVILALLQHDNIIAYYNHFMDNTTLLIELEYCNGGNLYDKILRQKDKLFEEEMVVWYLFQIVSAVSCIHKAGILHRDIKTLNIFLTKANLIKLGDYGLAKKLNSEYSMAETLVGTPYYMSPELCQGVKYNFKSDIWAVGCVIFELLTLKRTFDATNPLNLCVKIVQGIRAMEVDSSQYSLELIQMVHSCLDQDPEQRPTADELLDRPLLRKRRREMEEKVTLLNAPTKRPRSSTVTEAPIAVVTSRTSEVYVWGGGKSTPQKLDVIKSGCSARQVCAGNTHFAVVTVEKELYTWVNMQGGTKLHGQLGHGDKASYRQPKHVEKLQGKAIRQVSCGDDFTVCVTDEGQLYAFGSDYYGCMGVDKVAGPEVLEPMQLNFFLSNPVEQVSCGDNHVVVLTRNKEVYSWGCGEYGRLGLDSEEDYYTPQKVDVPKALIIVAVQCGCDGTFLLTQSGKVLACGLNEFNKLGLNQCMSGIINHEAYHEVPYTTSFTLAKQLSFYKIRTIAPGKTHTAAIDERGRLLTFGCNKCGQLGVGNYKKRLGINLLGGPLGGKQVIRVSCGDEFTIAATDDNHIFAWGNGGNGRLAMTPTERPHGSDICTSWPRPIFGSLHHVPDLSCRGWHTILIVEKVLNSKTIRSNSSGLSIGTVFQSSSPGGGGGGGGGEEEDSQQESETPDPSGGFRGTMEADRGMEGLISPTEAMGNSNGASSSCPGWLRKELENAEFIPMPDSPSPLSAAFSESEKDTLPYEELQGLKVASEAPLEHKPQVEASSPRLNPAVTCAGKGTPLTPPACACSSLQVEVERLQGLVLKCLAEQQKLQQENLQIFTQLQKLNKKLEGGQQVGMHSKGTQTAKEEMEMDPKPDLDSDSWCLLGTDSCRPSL
As to conditions: at 0.1 µM.

The target of test [11] is T4, Serine/threonine-protein kinase Nek9 (Homo sapiens). Particulars: at 1 µM.
The target of test [12] is Serine/threonine-protein kinase PLK1 (Homo sapiens) (UniProt P53350). Particulars: at 0.1 µM.
For test [13] the target is unchanged. As to conditions: at 1 µM.
The target in test [14] is T5, Dual specificity protein kinase TTK (Homo sapiens) (UniProt P33981).
T5 sequence (whole entry): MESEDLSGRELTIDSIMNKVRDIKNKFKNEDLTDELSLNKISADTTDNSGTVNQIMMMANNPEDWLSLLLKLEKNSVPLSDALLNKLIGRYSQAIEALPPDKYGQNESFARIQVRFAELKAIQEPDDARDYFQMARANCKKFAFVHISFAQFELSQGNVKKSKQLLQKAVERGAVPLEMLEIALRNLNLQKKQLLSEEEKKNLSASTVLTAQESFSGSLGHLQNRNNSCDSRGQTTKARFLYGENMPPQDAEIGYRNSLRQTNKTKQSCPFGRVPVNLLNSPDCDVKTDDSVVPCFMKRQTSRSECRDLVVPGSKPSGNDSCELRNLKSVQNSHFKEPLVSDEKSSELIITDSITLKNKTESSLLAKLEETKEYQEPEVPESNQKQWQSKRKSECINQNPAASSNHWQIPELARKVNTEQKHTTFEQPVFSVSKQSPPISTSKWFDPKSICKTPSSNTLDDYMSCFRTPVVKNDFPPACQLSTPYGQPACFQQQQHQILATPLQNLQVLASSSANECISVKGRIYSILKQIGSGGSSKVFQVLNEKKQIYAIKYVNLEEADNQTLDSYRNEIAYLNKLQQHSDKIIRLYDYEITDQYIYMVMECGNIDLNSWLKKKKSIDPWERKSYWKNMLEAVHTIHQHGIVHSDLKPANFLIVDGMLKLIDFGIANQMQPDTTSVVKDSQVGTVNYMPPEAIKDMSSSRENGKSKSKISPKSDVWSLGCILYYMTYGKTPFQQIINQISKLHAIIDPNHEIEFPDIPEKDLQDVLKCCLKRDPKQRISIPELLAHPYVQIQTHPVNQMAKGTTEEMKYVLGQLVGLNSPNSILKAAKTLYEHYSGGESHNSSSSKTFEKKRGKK
Particulars: at 0.1 µM.

Test [15] has as its system T6, Receptor-type tyrosine-protein kinase FLT3 (Homo sapiens), P36888 [D835Y].
T6 sequence (whole entry): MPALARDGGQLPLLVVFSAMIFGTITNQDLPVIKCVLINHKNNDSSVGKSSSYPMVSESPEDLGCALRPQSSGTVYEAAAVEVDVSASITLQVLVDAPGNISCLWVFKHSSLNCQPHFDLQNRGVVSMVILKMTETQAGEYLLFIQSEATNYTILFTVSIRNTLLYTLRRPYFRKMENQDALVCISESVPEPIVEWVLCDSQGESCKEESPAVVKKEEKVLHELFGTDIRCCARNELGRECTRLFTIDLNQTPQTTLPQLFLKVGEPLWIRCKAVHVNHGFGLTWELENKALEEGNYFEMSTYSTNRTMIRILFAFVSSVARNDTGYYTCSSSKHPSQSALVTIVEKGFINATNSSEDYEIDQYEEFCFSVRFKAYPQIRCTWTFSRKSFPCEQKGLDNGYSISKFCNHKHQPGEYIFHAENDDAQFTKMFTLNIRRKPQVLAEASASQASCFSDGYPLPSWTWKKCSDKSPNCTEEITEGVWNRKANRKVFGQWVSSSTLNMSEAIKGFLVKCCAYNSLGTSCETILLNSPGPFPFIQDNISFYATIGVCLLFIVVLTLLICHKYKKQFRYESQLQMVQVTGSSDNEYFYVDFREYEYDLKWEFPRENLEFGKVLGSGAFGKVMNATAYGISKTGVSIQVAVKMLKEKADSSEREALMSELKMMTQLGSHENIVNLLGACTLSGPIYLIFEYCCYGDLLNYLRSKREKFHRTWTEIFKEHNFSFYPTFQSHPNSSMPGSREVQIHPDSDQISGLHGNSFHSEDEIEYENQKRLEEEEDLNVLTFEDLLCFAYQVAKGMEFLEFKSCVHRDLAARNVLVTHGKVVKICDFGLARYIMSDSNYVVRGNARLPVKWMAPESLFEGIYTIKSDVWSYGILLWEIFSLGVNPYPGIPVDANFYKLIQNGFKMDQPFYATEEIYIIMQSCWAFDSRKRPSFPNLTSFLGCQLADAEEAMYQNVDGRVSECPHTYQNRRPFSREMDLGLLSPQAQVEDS
Particulars: at 1 µM.

Test [16] deals with Vascular endothelial growth factor receptor 3 (Homo sapiens) (UniProt P35916). Particulars: at 0.1 µM.
The target is the same in test [17]. Particulars: at 1 µM.
The target of test [18] is Macrophage colony-stimulating factor 1 receptor (Homo sapiens) (UniProt P07333). Particulars: at 0.1 µM.
The target is the same in test [19]. As to conditions: at 1 µM.
Test [20] deals with Tyrosine-protein kinase Fyn (Homo sapiens) (UniProt P06241). Particulars: at 0.1 µM.
Tyrosine-protein kinase Fyn (Homo sapiens), sequence (P06241 2-537 limits assumed): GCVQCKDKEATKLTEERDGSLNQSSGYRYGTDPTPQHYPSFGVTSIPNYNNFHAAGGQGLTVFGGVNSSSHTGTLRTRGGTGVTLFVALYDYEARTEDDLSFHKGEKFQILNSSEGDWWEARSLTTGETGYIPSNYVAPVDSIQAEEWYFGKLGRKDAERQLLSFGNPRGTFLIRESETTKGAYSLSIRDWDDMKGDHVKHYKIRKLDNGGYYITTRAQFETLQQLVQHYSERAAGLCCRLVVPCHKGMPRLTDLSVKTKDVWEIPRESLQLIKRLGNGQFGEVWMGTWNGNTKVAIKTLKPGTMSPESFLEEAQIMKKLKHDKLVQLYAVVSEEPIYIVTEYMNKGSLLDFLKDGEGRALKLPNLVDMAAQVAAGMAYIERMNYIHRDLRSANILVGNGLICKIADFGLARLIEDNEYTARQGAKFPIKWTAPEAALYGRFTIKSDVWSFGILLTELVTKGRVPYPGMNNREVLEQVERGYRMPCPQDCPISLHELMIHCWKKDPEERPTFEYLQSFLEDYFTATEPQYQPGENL

Serine/threonine-protein kinase PLK1 (Homo sapiens), sequence (P53350 whole entry): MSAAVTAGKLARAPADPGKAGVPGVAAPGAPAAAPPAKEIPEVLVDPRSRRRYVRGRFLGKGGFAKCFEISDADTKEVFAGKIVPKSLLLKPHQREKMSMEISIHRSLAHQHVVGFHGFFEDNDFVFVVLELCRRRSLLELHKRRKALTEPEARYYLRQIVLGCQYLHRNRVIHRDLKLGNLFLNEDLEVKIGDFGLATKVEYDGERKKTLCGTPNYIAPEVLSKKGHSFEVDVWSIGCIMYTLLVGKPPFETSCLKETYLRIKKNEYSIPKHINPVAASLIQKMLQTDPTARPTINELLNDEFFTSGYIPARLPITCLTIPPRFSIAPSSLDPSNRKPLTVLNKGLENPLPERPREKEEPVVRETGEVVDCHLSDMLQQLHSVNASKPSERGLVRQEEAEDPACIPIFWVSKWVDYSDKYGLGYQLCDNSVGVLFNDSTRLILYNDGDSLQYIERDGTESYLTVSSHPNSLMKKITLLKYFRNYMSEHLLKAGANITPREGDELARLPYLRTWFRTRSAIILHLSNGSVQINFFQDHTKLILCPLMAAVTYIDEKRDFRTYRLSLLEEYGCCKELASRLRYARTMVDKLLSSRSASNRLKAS
Serine/threonine-protein kinase Nek7 (Homo sapiens), sequence (Q8TDX7 whole entry, looked up): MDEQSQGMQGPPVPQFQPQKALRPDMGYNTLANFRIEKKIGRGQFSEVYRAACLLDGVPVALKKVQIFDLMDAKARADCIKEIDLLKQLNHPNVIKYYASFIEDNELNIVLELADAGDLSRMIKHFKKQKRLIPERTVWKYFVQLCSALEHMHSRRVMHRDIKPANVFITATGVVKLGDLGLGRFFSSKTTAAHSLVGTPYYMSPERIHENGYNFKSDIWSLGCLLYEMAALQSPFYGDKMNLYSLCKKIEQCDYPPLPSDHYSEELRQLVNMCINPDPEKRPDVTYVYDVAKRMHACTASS
Vascular endothelial growth factor receptor 3 (Homo sapiens), sequence (P35916 whole entry): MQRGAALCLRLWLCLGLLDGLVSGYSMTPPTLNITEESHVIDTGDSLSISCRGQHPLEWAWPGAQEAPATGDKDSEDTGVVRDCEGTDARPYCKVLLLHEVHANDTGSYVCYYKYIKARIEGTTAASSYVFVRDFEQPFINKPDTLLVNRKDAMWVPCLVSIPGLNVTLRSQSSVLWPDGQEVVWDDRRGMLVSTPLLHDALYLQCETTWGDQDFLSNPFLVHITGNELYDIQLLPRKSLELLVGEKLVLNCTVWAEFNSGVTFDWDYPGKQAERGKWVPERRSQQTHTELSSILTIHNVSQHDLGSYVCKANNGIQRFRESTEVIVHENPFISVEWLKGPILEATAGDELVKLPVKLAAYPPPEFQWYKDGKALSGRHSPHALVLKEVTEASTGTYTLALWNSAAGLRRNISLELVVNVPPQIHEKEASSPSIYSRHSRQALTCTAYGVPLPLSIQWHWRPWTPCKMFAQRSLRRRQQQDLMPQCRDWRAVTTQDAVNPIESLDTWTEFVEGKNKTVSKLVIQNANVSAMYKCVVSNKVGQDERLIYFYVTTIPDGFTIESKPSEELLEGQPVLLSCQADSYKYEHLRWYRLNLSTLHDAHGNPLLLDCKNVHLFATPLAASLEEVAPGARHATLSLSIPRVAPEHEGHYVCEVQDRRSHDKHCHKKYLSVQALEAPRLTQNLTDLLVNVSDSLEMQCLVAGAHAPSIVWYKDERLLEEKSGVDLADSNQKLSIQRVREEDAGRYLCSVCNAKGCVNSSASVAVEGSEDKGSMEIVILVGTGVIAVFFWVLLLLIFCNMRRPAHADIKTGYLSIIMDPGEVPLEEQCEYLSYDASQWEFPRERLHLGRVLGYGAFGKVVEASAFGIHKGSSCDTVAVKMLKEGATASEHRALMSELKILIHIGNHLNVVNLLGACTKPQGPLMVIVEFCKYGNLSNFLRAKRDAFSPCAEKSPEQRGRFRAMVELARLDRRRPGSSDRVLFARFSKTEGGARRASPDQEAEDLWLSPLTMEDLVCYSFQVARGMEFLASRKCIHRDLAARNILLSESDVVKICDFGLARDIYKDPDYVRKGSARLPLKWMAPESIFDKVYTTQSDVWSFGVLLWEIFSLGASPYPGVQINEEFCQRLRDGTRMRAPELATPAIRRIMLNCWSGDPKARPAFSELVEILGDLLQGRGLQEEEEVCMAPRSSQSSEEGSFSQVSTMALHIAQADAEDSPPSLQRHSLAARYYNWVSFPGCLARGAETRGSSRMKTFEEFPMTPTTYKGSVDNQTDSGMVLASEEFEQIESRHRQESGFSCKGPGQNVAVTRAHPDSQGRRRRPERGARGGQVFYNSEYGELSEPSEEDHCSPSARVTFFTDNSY
Macrophage colony-stimulating factor 1 receptor (Homo sapiens), sequence (P07333 whole entry): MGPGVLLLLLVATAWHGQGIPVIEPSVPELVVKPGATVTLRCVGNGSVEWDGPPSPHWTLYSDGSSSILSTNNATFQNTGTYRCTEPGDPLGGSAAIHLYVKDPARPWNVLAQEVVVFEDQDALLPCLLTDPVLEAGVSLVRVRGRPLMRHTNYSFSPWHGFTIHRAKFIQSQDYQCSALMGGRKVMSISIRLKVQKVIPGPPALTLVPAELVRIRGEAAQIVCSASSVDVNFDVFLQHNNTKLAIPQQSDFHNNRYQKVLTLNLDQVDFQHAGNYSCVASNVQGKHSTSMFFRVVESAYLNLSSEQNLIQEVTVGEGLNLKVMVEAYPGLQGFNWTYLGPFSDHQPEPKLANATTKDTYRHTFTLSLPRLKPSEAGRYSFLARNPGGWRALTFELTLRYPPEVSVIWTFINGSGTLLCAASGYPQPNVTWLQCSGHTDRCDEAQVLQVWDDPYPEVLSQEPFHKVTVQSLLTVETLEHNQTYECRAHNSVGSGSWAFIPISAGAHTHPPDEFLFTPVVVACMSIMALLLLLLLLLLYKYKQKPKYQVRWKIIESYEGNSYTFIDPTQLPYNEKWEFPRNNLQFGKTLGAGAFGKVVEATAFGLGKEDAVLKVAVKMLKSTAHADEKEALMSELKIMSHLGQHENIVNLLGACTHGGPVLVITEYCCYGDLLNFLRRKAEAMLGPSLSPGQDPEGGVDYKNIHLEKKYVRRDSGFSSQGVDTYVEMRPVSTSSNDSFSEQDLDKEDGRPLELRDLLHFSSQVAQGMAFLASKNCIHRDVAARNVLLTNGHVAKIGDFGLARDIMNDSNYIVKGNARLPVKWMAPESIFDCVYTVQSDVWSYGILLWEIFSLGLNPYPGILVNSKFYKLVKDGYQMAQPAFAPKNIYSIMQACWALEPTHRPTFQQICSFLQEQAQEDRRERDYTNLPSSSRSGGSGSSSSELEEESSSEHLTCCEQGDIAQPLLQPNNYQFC
Serine/threonine-protein kinase Nek6 (Homo sapiens), sequence (Q9HC98 whole entry): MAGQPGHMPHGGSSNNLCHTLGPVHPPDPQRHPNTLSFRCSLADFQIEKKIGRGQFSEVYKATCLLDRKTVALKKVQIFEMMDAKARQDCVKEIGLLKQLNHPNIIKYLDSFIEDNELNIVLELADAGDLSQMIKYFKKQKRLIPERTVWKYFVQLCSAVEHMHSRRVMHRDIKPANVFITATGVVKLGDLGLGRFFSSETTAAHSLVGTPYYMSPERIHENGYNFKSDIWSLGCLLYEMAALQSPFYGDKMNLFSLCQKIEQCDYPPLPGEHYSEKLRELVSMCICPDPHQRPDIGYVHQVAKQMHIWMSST

For the compound `COc1cc(Nc2ncc(-c3ccccc3)o2)cc(OC)c1OC`, the inhibition in test [1] was 1.15%; in test [2], -1.04%; in test [3], 1.71%; in test [4], -1.53%; in test [5] it was -0.62%; in test [6] it was -1.01%. Besides, the inhibition in test [7] is -3.53%; in test [8], -3.32%; in test [9] it was 3.67%; in [10] it was 5.06%; in test [11], 8.49%; in test [12], -0.55%. The inhibition in test [13] stood at 2.1%; in [14], 5.82%; in test [15] it was 63.1%; in test [16], 7.69%; in test [17], 36.7%; in test [18], 20.1%. The inhibition in test [19] worked out at 57.6%; in test [20], 6.4%.
Regarding `CCc1ccc(Oc2nccc(-c3c(-c4ccc(F)cc4)ncn3C3CCNCC3)n2)cc1`, the inhibition in test [1] was 6.86%; in test [2] it was 2.27%; in test [3] it was 1.69%; in [4], 4.75%; in test [5], 2.36%; in test [6] it was 2.41%. Besides, the inhibition is 0.8% in test [7]; 2.65% in test [8]; 5.98% in test [9]; -0.95% in test [10]; -3% in test [11]; 4.18% in [12]. Moreover, the inhibition in test [13] was 6.93%; in test [14], 5.58%; in [15], 7.51%; in test [16] it was 6.35%; in [17], 4.74%; in test [18] it was 1.36%. Also, the inhibition in [19] was determined as 6.16%; in test [20], 1.83%.

The values above are taken from ChEMBL document CHEMBL1961873, “Compounds: GSK PKIS; Assays: Nanosyn kinase panel” (2012).
